# According to PubChem BioAssay (NCI):
# This is part of a sample that, as a whole, favours compounds with a hit. Of some 83,000 tested, about 20% had one in any assay.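 Negative percent growth values reflect cell death: -40 means 40% of the cells present at the start died, and -100 means all died.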 The source made the active and inactive calls. How the source made its calls: active means growth percent below 10; inactive means the rest.
# Legend:
# Assay in all cases: NCI-60 one-dose screen, 48 h (100 = growth as untreated, 0 = no growth, -100 = all killed)
# Conditions in all cases: 10 µM unless noted
# HCT-15 colon = system: HCT-15 colon
# HT29 colon = system: HT29 colon
# SNB-75 CNS = system: SNB-75 CNS
# SNB-19 CNS = system: SNB-19 CNS
# U251 CNS = system: U251 CNS
# PC-3 prostate = system: PC-3 prostate
# SK-MEL-5 melanoma = system: SK-MEL-5 melanoma
# UACC-62 melanoma = system: UACC-62 melanoma
# LOX IMVI melanoma = system: LOX IMVI melanoma
# SK-MEL-28 melanoma = system: SK-MEL-28 melanoma
# SK-MEL-2 melanoma = system: SK-MEL-2 melanoma
# EKVX NSCLC = system: EKVX NSCLC
# SN12C renal = system: SN12C renal
# UO-31 renal = system: UO-31 renal
# TK-10 renal = system: TK-10 renal
# ACHN renal = system: ACHN renal
# CAKI-1 renal = system: CAKI-1 renal
# A498 renal = system: A498 renal
# CCRF-CEM leukemia = system: CCRF-CEM leukemia
# MOLT-4 leukemia = system: MOLT-4 leukemia
SMILES,growth (HCT-15 colon),growth (HT29 colon),growth (SNB-75 CNS),growth (SNB-19 CNS),growth (U251 CNS),growth (PC-3 prostate),growth (SK-MEL-5 melanoma),growth (UACC-62 melanoma),growth (LOX IMVI melanoma),growth (SK-MEL-28 melanoma),growth (SK-MEL-2 melanoma),growth (EKVX NSCLC),growth (SN12C renal),growth (UO-31 renal),growth (TK-10 renal),growth (ACHN renal),growth (CAKI-1 renal),growth (A498 renal),growth (CCRF-CEM leukemia),growth (MOLT-4 leukemia)
S=C(Nc1ccc(OCc2nc3ccc(Cl)cc3[nH]2)cc1)NC1CCCCC1,-63.4% (active),-47.2% (active),10.7% (inactive),10% (inactive),-48.1% (active),17.6% (inactive),-96.6% (active),-12.7% (active),-100% (active),0.982% (active),-44.9% (active),-7.76% (active),-80.6% (active),-7.63% (active),-10.8% (active),-16% (active),-5.65% (active),-1.77% (active),5.6% (active),1.31% (active)
CC1=C(C(=O)OCc2ccccc2)C(c2cccc3ccccc23)n2c(nc3ccccc32)N1 (stereo not given),21.7% (inactive),3.87% (active),-15.1% (active),40.9% (inactive),24.9% (inactive),22.8% (inactive),3.71% (active),17.3% (inactive),36.1% (inactive),50.5% (inactive),18% (inactive),41.9% (inactive),30.6% (inactive),34.2% (inactive),66.6% (inactive),41.1% (inactive),30.5% (inactive),62.6% (inactive),25.8% (inactive),32.3% (inactive)
Cc1ccc(Nc2nnc(-c3c[nH]c4ccccc34)o2)c(C)c1,8.92% (active),-37.9% (active),27.3% (inactive),31.3% (inactive),5.02% (active),28.7% (inactive),6.62% (active),7.3% (active),1.68% (active),54.5% (inactive),31.4% (inactive),21.9% (inactive),18% (inactive),26.4% (inactive),45.8% (inactive),34.3% (inactive),33.5% (inactive),112% (inactive),-0.0547% (active),0.191% (active)
COc1ccc(-c2cc(C)nc3[nH]c(=O)sc23)cc1,88.1% (inactive),93.3% (inactive),-4.05% (active),53.6% (inactive),9.93% (active),81.3% (inactive),80.4% (inactive),60.9% (inactive),45.9% (inactive),89.8% (inactive),100% (inactive),89.5% (inactive),43.2% (inactive),3.27% (active),17.1% (inactive),31.9% (inactive),40.5% (inactive),6.1% (active),81.5% (inactive),86.8% (inactive)
O=C(N/N=C/c1c[nH]c2ccccc12)Nc1ccc(F)c(Cl)c1,20.2% (inactive),33.5% (inactive),48% (inactive),73.4% (inactive),42.2% (inactive),43.3% (inactive),34% (inactive),48.6% (inactive),4.2% (active),58.8% (inactive),-9.22% (active),40.9% (inactive),42.1% (inactive),37.1% (inactive),80.6% (inactive),41.7% (inactive),32.1% (inactive),66.6% (inactive),12.9% (inactive),10.4% (inactive)
Cn1cc(-c2cc(N)n3nc(-c4c[nH]c5ccccc45)cc3n2)c2cc(F)ccc21,-77.5% (active),-35.4% (active),71.5% (inactive),15% (inactive),-39.4% (active),17.4% (inactive),67.4% (inactive),66.3% (inactive),-80.7% (active),77.5% (inactive),51.6% (inactive),60.2% (inactive),47.1% (inactive),59.7% (inactive),50.6% (inactive),31.7% (inactive),77.5% (inactive),99% (inactive),-0.0318% (active),25.7% (inactive)
O=C1CC(c2ccc(I)cc2)OC2C=Cc3ccccc3C12 (stereo not given),94.9% (inactive),90.7% (inactive),111% (inactive),101% (inactive),99.5% (inactive),101% (inactive),104% (inactive),78.9% (inactive),99.6% (inactive),116% (inactive),98.8% (inactive),82.9% (inactive),99% (inactive),85.8% (inactive),139% (inactive),109% (inactive),91.7% (inactive),119% (inactive),94.4% (inactive),96% (inactive)
Cc1ccc(S(=O)(=O)Nc2ccc(-c3ccc4c(c3)NC(=O)/C4=C\c3ccc[nH]3)cc2)cc1,68.7% (inactive),78.5% (inactive),96.1% (inactive),95.1% (inactive),77.3% (inactive),80.1% (inactive),99.1% (inactive),89.8% (inactive),91.7% (inactive),95.9% (inactive),105% (inactive),35.7% (inactive),85.8% (inactive),93.9% (inactive),98.4% (inactive),93.5% (inactive),87.3% (inactive),112% (inactive),62.3% (inactive),68.1% (inactive)
COc1cc(C2CC(c3ccc(Cl)cc3)=Nc3c(N)nc(N)nc3N2)ccc1Oc1nc(Nc2ccc(F)cc2)nc(N(C)C)n1 (stereo not given),25.1% (inactive),14.3% (inactive),33.7% (inactive),47.7% (inactive),45% (inactive),21.9% (inactive),17.9% (inactive),84.4% (inactive),16% (inactive),75.6% (inactive),64.1% (inactive),49.6% (inactive),55.6% (inactive),34.6% (inactive),72.1% (inactive),62.3% (inactive),35.3% (inactive),59.5% (inactive),47% (inactive),-8.16% (active)
CS(=O)(=O)c1ccc(-n2nc(C(=O)NCc3ccccc3)cc2-c2ccc(Cl)cc2)cc1,66.3% (inactive),74% (inactive),89.7% (inactive),78.9% (inactive),80.7% (inactive),75.5% (inactive),71.5% (inactive),73.9% (inactive),89.4% (inactive),112% (inactive),92.9% (inactive),68% (inactive),80.8% (inactive),56.5% (inactive),104% (inactive),91.3% (inactive),76.1% (inactive),124% (inactive),58.6% (inactive),59.4% (inactive)
CN(C)c1nc(NCCNS(=O)(=O)c2ccc(C(=O)/C=C/c3ccc(F)cc3)cc2)nc(N2CCOCC2)n1,-29.8% (active),-79.7% (active),58.5% (inactive),67.9% (inactive),-86.1% (active),49.2% (inactive),66.1% (inactive),55.2% (inactive),-97.6% (active),97.2% (inactive),62.2% (inactive),59% (inactive),64.3% (inactive),60.1% (inactive),72.2% (inactive),78.6% (inactive),57.3% (inactive),86.5% (inactive),22.5% (inactive),-6.53% (active)
CN1CCN(c2ccc3c4c(cccc24)C(=O)N(c2cccc(-c4nn(-c5ccccc5)cc4-c4nc5ccccc5s4)c2)C3=O)CC1,10.2% (inactive),45.6% (inactive),81.9% (inactive),82.9% (inactive),67.9% (inactive),90.6% (inactive),90.3% (inactive),119% (inactive),96.6% (inactive),51.6% (inactive),120% (inactive),107% (inactive),94.8% (inactive),68.5% (inactive),119% (inactive),101% (inactive),97% (inactive),128% (inactive),60.3% (inactive),47.5% (inactive)
Cc1ccc(-c2cc(-c3ccccc3)[nH]c(=O)c2C#N)cc1,71% (inactive),114% (inactive),99.4% (inactive),84.3% (inactive),90.8% (inactive),83.7% (inactive),90% (inactive),84.6% (inactive),83% (inactive),109% (inactive),95.5% (inactive),82.8% (inactive),86.5% (inactive),73.2% (inactive),95.1% (inactive),79.1% (inactive),81.9% (inactive),84.8% (inactive),76.7% (inactive),91.3% (inactive)
COc1ccc2[nH]c(=O)c(CSc3ccccc3Nc3nccc(-c4ccc5c(c4)OCO5)n3)cc2c1,74.3% (inactive),75.2% (inactive),71.8% (inactive),81.6% (inactive),88.6% (inactive),68.1% (inactive),58.9% (inactive),79.2% (inactive),89.6% (inactive),95.9% (inactive),95.6% (inactive),88% (inactive),89.4% (inactive),75.8% (inactive),99.7% (inactive),90.4% (inactive),68.5% (inactive),107% (inactive),69.8% (inactive),50.1% (inactive)
